Test systems include SK-MEL-2 melanoma; SN12C renal; UO-31 renal; TK-10 renal; ACHN renal; CAKI-1 renal; A498 renal; MOLT-4 leukemia; SR leukemia; RPMI-8226 leukemia; OVCAR-8 ovarian; OVCAR-5 ovarian; OVCAR-4 ovarian; SK-OV-3 ovarian; IGROV1 ovarian; OVCAR-3 ovarian; HS 578T breast; NCI/ADR-RES ovarian; EKVX NSCLC; CCRF-CEM leukemia.
Common to all, as to experiment: NCI-60 one-dose screen, 48 h (100 = growth as untreated, 0 = no growth, -100 = all killed)
Holding throughout (settings): 10 µM unless noted

About 83,000 compounds went through this panel and 20% of them were active in at least one assay; those are over-represented in the sample as a whole.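 A percent growth of 40 corresponds to 60% growth inhibition; 0 means no net growth; -100 means all cells died. Active threshold: below 10.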 A number with no mark means an inactive call. The source made the active and inactive calls.

With `COc1ccc(-c2ccc(-c3ccc(C(=N)N)s3)s2)cc1`, the growth in the assay on SK-MEL-2 melanoma was -78.4% (active); in the assay with SN12C renal it was -51.8% (active); in the assay with UO-31 renal it was -71.4% (active); in the assay on TK-10 renal, -90.7% (active); with ACHN renal, -92.8% (active); in the assay on CAKI-1 renal it was -82.8% (active). In addition, the growth in the assay with A498 renal is -73.9% (active); with MOLT-4 leukemia, -56.2% (active); in the assay on SR leukemia, -40.6% (active); in the assay with RPMI-8226 leukemia, -57.5% (active); with OVCAR-8 ovarian it was -66.9% (active); with OVCAR-5 ovarian it was -92.6% (active). Besides, the growth in the assay with OVCAR-4 ovarian is -56.4% (active); in the assay on SK-OV-3 ovarian, -88.9% (active); with IGROV1 ovarian, -57.2% (active); with OVCAR-3 ovarian, -80.8% (active); with HS 578T breast it was -56.8% (active); in the assay on NCI/ADR-RES ovarian, -61.7% (active).
Turning to `ClCCn1cnc2c(SCc3ccccc3Cl)ncnc21`, the growth is 66.8% in the assay with EKVX NSCLC; 44.8% in the assay with SN12C renal; 34.4% with TK-10 renal; 38.4% with ACHN renal; 47.6% in the assay with CAKI-1 renal; 39% in the assay with A498 renal. For the same molecule, the growth in the assay on CCRF-CEM leukemia was 24.2%; in the assay with MOLT-4 leukemia, -28% (active); in the assay on SR leukemia it was -21.5% (active); in the assay with RPMI-8226 leukemia, 7.3% (active); in the assay on OVCAR-8 ovarian, 47.5%; in the assay with OVCAR-5 ovarian, 69.6%. Moreover, the growth in the assay with OVCAR-4 ovarian is 81.7%; in the assay on SK-OV-3 ovarian, 46.1%; in the assay with OVCAR-3 ovarian it was 35.9%; with HS 578T breast it was 53.2%; in the assay on NCI/ADR-RES ovarian it was 54.6%.
Turning to `NNc1ccc(S(N)(=O)=O)cc1`, the growth is 103% in the assay with EKVX NSCLC; 91.6% in the assay on UO-31 renal; 105% in the assay with ACHN renal; 97.8% in the assay with CAKI-1 renal; 9.37% (active) in the assay with CCRF-CEM leukemia; 102% in the assay with MOLT-4 leukemia. In addition, the growth in the assay on RPMI-8226 leukemia was 82.4%; in the assay on OVCAR-5 ovarian, 102%; in the assay with OVCAR-4 ovarian, 110%; in the assay on SK-OV-3 ovarian, 104%; in the assay with IGROV1 ovarian, 110%; in the assay with OVCAR-3 ovarian, 111%. Also, the growth was 110% in the assay on HS 578T breast and 94.2% in the assay with NCI/ADR-RES ovarian.
Turning to `ClC1=NC(Cl)C(Cl)=N/C1=N\c1ncn[nH]1` (centres undefined), the growth with SK-MEL-2 melanoma was -5.62% (active); in the assay with SN12C renal, 26.3%; with UO-31 renal it was -81.7% (active); with TK-10 renal, -75.9% (active); in the assay on ACHN renal, -92.4% (active); with CAKI-1 renal, -75.9% (active). Further, the growth with A498 renal was 121%; with MOLT-4 leukemia it was -52.2% (active); with SR leukemia, -60.4% (active); with RPMI-8226 leukemia, -8.16% (active); in the assay on OVCAR-8 ovarian, -1.21% (active); in the assay with OVCAR-5 ovarian it was 85%. Moreover, the growth in the assay on OVCAR-4 ovarian is -70.3% (active); with SK-OV-3 ovarian, 66.3%; in the assay on IGROV1 ovarian it was -50.2% (active); with HS 578T breast, 123%; with NCI/ADR-RES ovarian, 91.9%.
Regarding `CCS(=O)(=O)Nc1cccc(Nc2c3cccc(C)c3nc3c(C)cccc23)c1OC`, the growth was 51.4% in the assay on SK-MEL-2 melanoma; 12.5% in the assay with SN12C renal; 10.7% with UO-31 renal; 29.2% with TK-10 renal; -1.64% (active) in the assay with ACHN renal; 10.7% in the assay with CAKI-1 renal. Besides, the growth is -1.15% (active) in the assay on A498 renal; -12.8% (active) in the assay with MOLT-4 leukemia; 5.24% (active) in the assay with SR leukemia; 15.8% with RPMI-8226 leukemia; 24% in the assay with OVCAR-8 ovarian; 21% with OVCAR-5 ovarian. In addition, the growth is 83.5% with OVCAR-4 ovarian; 30.6% in the assay with SK-OV-3 ovarian; 36.2% with IGROV1 ovarian; 61.2% in the assay on HS 578T breast; 41.7% in the assay on NCI/ADR-RES ovarian.
Turning to `CCN(C(=O)CCl)C(C)(C)C(SSSC(c1ccc(Cl)cc1)C(C)(C)N(CC)C(=O)CCl)c1ccc(Cl)cc1` (centres undefined), the growth is 78.5% with SK-MEL-2 melanoma; 88.3% with SN12C renal; 66.9% in the assay on UO-31 renal; 101% in the assay on TK-10 renal; 78.2% in the assay with ACHN renal; 29.1% with CAKI-1 renal. Also, the growth is 98.8% in the assay on A498 renal; 36.9% in the assay with MOLT-4 leukemia; 17.6% with SR leukemia; 51.7% in the assay with RPMI-8226 leukemia; 77.9% in the assay with OVCAR-8 ovarian; 107% in the assay on OVCAR-5 ovarian. For the same molecule, the growth in the assay with OVCAR-4 ovarian is 49.3%; with SK-OV-3 ovarian it was 87.5%; in the assay on IGROV1 ovarian, 74.3%; in the assay with OVCAR-3 ovarian, 72.3%; in the assay on HS 578T breast, 92.5%; in the assay on NCI/ADR-RES ovarian it was 89.8%.
`C#Cc1cccc(Nc2nc3cc([N+](=O)[O-])ccc3nc2Nc2ccc(O)cc2)c1`: the growth with SK-MEL-2 melanoma is -29.5% (active); with EKVX NSCLC, 23.1%; with TK-10 renal, 3.86% (active); in the assay on ACHN renal, 9.93% (active); with CAKI-1 renal, 36.4%; in the assay on A498 renal, 49.4%. Further, the growth in the assay with CCRF-CEM leukemia is 6.32% (active); in the assay on MOLT-4 leukemia, 0.253% (active); in the assay with SR leukemia, 3.34% (active); in the assay with RPMI-8226 leukemia it was 11.9%; in the assay on OVCAR-8 ovarian it was 18.3%; with OVCAR-5 ovarian, 45.8%. In addition, the growth in the assay with OVCAR-4 ovarian is 43.9%; in the assay on SK-OV-3 ovarian it was 39%; in the assay on IGROV1 ovarian it was 27.2%; in the assay on OVCAR-3 ovarian it was -26.2% (active); with HS 578T breast, 44.6%; in the assay with NCI/ADR-RES ovarian, 24.7%.
`COc1cc(OC)c(C(=O)/C=C/c2cccc(OC(C)=O)c2)cc1CC=C(C)C`: the growth in the assay with EKVX NSCLC was 107%; in the assay with SN12C renal, 62.1%; in the assay with TK-10 renal it was 162%; in the assay with ACHN renal, 74.9%; in the assay on CAKI-1 renal it was 241%; with A498 renal it was 120%. Further, the growth with CCRF-CEM leukemia is 9.5% (active); in the assay on MOLT-4 leukemia, 32%; with RPMI-8226 leukemia it was 7.53% (active); with OVCAR-5 ovarian it was 107%; in the assay on OVCAR-4 ovarian, 75.1%; with SK-OV-3 ovarian it was 102%. The growth in the assay with IGROV1 ovarian was 59.2%; in the assay with OVCAR-3 ovarian it was 37.7%; with HS 578T breast, 99%; in the assay on NCI/ADR-RES ovarian, 72%.
In the case of `O=C(Nc1cccc(-n2ccc3c(NC(=O)c4ccccc4)nccc32)c1)c1ccc(Cl)c(Cl)c1`, the growth in the assay on EKVX NSCLC is -33.3% (active); in the assay on SN12C renal, -83.8% (active); in the assay on UO-31 renal, -78.1% (active); with ACHN renal it was -75.9% (active); with CAKI-1 renal it was -71.7% (active); in the assay with A498 renal it was -2.71% (active). The growth in the assay on CCRF-CEM leukemia was -41.6% (active); in the assay on RPMI-8226 leukemia it was -51.3% (active); with OVCAR-5 ovarian, -36.4% (active); in the assay with OVCAR-4 ovarian, -88.7% (active); in the assay on SK-OV-3 ovarian, 18.7%; with IGROV1 ovarian, -52.1% (active). Further, the values for the growth in the assay on OVCAR-3 ovarian and with NCI/ADR-RES ovarian were -81.3% (active) and -28.1% (active), respectively.

Values taken from PubChem BioAssay (NCI).
